# “And” between values parts separate entries of the source, which are not always exact repeats. Equal entries are not always repeated. Results filed as inconclusive are left out. A number with no mark means an inactive call. The source made the active and inactive calls. The call rests on the fitted dose curve; in most records, active means well fitted curve in the direction sought with a large enough effect; inconclusive means small, poorly fitted or top-dose-only effect, or another doubt; inactive means no such curve, though single readings can be large; an effect the other way counts as inactive or inconclusive.
# Tests used:
# [1] = molecular target: Cellular tumor antigen p53 (Homo sapiens) (UniProt P04637); test: Primary qHTS for small molecule compounds that upregulate eGFP-tagged delta133p53alpha (in N-terminal) cells. (AID 2060322); conditions: NCI-H358 eGFP-delta133p53alpha fluorescence, 24 h; activation: stronger effect = higher value; further: nearly all actives have a fitted effect of over 75% in size; further: potency means the concentration at half of the fitted maximal effect;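 on activation: cells pre-induced with doxycycline then dosed without doxycycline; series mostly up to about 56 µM; 0% = DMSO vehicle and 100% = reference activator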
# Sequence of Cellular tumor antigen p53 (Homo sapiens) (P04637 whole entry, looked up): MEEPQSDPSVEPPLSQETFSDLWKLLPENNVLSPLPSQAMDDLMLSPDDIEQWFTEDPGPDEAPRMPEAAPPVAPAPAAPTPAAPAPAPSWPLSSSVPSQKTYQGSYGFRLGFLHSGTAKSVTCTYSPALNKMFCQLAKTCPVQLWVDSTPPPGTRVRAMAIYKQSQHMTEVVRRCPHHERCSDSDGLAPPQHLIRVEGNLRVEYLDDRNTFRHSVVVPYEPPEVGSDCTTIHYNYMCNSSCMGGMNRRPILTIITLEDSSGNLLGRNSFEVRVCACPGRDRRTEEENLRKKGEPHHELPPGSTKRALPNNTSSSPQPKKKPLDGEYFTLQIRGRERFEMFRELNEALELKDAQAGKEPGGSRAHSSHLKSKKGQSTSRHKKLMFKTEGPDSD
# Procedure, shortened: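 NCI-H358 cells pre-induced 24 h with 10 ng/ml doxycycline for eGFP-delta133p53alpha, plated dox-free and exposed 24 h at 37C to titrated compounds. Fixed, Hoechst-stained; gated GFP peak intensity by laser scanning cytometry, normalized to DMSO (0%) and 57.5 uM 5-azacytidine (100%).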
# [2] = molecular target: Retinaldehyde dehydrogenase 3 (Homo sapiens) (UniProt P47895); test: qHTS for Inhibitors of the Aldehyde Dehydrogenase Family (ALDH1A3) Primary screen (AID 2061315);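 further: plate controls were DMSO vehicle for no effect and reference inhibitor for full effect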
# [3] = molecular target: Retinaldehyde dehydrogenase 3 (Homo sapiens) (UniProt P47895); test: qHTS for Inhibitors of the Aldehyde Dehydrogenase Family (ALDH1A3) Validation screen (AID 2061312); further: nearly all actives have a fitted effect of over 45% in size; further: potency means the concentration at half of the fitted maximal effect
# [4] = BET inhibitor-based combinations targeting novel dependencies in MECOM-rearranged (r) AML: UCSD-AML1 cell line (AID 2202235); further: nearly all actives have a fitted effect of over 40% in size; further: potency means the concentration at half of the fitted maximal effect
# Procedure, shortened: (§1)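 Activity is given as area under the curve and as Z-AUC, mean-centred within each cell line. It comes from 11-point dose curves normalized to DMSO and empty wells. CellTiter-Glo luminescence was read after 48 hr drug exposure of 500 cells/well.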
# [5] = BET inhibitor-based combinations targeting novel dependencies in MECOM-rearranged (r) AML: AML-191 cell line (AID 2202236; further: nearly all actives have a fitted effect of over 35% in size; further: potency means the concentration at half of the fitted maximal effect)
# Procedure, shortened: (§2)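 Cells were plated at 500 per well and exposed to an 11-point dose series of each drug for 48 hr. Viability was measured by CellTiter-Glo luminescence, normalized to DMSO and empty-well controls, and summarized as AUC and per-cell-line Z-AUC.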
# [6] = BET inhibitor-based combinations targeting novel dependencies in MECOM-rearranged (r) AML: AML-194 cell line (AID 2202237; further: nearly all actives have a fitted effect of over 40% in size; further: potency means the concentration at half of the fitted maximal effect)
# Procedure, shortened: as §2
# [7] = BET inhibitor-based combinations targeting novel dependencies in MECOM-rearranged (r) AML: SET-2 cell line (AID 2202231); conditions: SET-2 AML cells viability, CellTiter-Glo luminescence, 48 h; viability: stronger effect = lower value, concentration not given here; further: potency means the concentration at half of the fitted maximal effect; nearly all actives have a fitted effect of over 35% in size
# Procedure, shortened: as §2
# [8] = BET inhibitor-based combinations targeting novel dependencies in MECOM-rearranged (r) AML: OCI-AML3 cell line (AID 2202232); conditions: Potency: OCI-AML3 viability; further: potency means the concentration at half of the fitted maximal effect; nearly all actives have a fitted effect of over 35% in size
# Procedure, shortened: as §2
# [9] = BET inhibitor-based combinations targeting novel dependencies in MECOM-rearranged (r) AML: MV-4-11 cell line (AID 2202233); further: potency means the concentration at half of the fitted maximal effect; nearly all actives have a fitted effect of over 45% in size
# Procedure, shortened: as §1
# [10] = BET inhibitor-based combinations targeting novel dependencies in MECOM-rearranged (r) AML: HNT-34 cell line (AID 2202234); further: potency means the concentration at half of the fitted maximal effect; nearly all actives have a fitted effect of over 35% in size
# Procedure, shortened: as §1
smiles,measurement,setting,value
O=C(Nc1ccc(-c2ccc(Cl)c(Cl)c2)cc1)C1=C(O)c2ccccc2S(=O)(=O)N1,activation,[1],-5.73%
same,Potency,[2],inactive
Cc1ccccc1C(C(=O)NC1CCCCC1)N(C(=O)Cn1ccnc1C)c1cccc(F)c1 (centres undefined),activation,[1],-12.7% and -11.5%
same,Potency,[3],inactive
same,Potency,[4],inactive
same,Potency,[5],inactive
same,Potency,[6],inactive
CCC/C=C/C=C/C1CC(O)C(O)C(=O)C1CO (centres undefined),activation,[1],-17.6%
same,Potency,[2],inactive
COc1c(C(CC(C)C)OC(C)=O)ccc(Oc2c(O)cc(C)cc2/C=C/C(C)=O)c1C(=O)O (centres undefined),activation,[1],-25.2%
same,Potency,[2],inactive
O=C(Nc1cnc(Cl)nc1)c1ccc(F)c(F)c1,activation,[1],5.25%
same,Potency,[3],inactive
same,Potency,[2],inactive
COC(=O)C1=C(C)NC(C)=C(C(=O)O[C@@H]2CCCN(Cc3ccccc3)C2)[C@@H]1c1cccc([N+](=O)[O-])c1,activation,[1],8.47% and 23.4%
same,Potency,[3],inactive
same,Potency,[2],inactive
O=C(Cc1c(F)cccc1F)Nc1cc(OCc2ccc(Cl)cc2)ccn1,activation,[1],15.7%
same,Potency,[2],inactive
COc1ccc(C2(O)c3c(ccc4c3OC(C)(CCC=C(C)C)C=C4)NC(=O)C2OC)cc1 (centres undefined),activation,[1],-4.58%
same,Potency,[2],inactive
CC(C)C(CO)Nc1nc(Nc2ccc(C(=O)O)c(Cl)c2)c2ncn(C(C)C)c2n1 (centres undefined),activation,[1],6.21%
same,Potency,[3],inactive
same,Potency,[2],inactive
CC(C)CC(=O)n1cc(C(N)=O)c(=O)cc1C(O)c1ccccc1 (centres undefined),activation,[1],-1.53%
same,Potency,[2],inactive
CC(=O)OC1/C(C)=C/C(=O)C(OC(C)=O)C(C)(C)/C=C/C(C)C(=O)C2(OC(C)=O)CC(C)C(OC(=O)c3ccccc3)C12 (centres undefined),activation,[1],-10.7%
same,Potency,[2],inactive
CCCc1cc2c(N3CCN(C4=NCC(C)(C)S4)CC3)ncnc2s1,activation,[1],-16.2%
same,Potency,[2],inactive
Cn1nc(-c2ccc(C(F)(F)F)cc2)nc2c(=O)n(C)c(=O)nc1-2,Potency,[1],4.78 µM (active)
same,Potency,[3],2.51 µM (active)
CN(Cc1ccc(C(=O)O)cc1)c1ccc(OCc2c(-c3c(Cl)cccc3Cl)noc2C2CC2)nc1C(F)(F)F,activation,[1],-10.5%
same,Potency,[2],inactive
COc1cc(CCc2ccc(OCC=C(C)C)cc2)cc(OC)c1OC,activation,[1],-17.6%
same,Potency,[2],inactive
O[C@@H](COc1cccc2ncccc12)CN1CCN(C2c3ccccc3[C@@H]3[C@H](c4ccccc42)C3(F)F)CC1 (some centres undefined),activation,[1],22%
same,Potency,[3],inactive
same,Potency,[2],inactive
same,Potency,[7],26.3 µM (active)
same,Potency,[8],20.9 µM (active)
same,Potency,[9],18.6 µM (active)
same,Potency,[10],26.3 µM (active)
same,Potency,[5],23.5 µM (active)
same,Potency,[6],23.5 µM (active)
C/C=C(/COC(=O)/C(C)=C/C)C(=O)OC/C=C/c1ccc(OC)cc1,activation,[1],0.893%
same,Potency,[2],inactive
Cc1csc(N(C(=O)CSc2ccc(-c3ccccc3)nn2)C2CC2)n1,activation,[1],10.5%
same,Potency,[3],2.82 µM (active)
O=C(NN1CCCCC1)c1nn(-c2ccc(Cl)cc2Cl)c(-c2ccc(C#Cc3ccc(C(F)(F)F)cc3)s2)c1CNS(=O)(=O)N1CCCC1,activation,[1],-21%
same,Potency,[2],inactive
C/C(=C\CCC1(C)C2CCC(C2)C1(C)O)C(=O)O (centres undefined),activation,[1],-13.7%
same,Potency,[2],inactive
COc1cc2c(Oc3ccc(-c4cnc(Nc5ccc(F)cc5)n(C)c4=O)cc3F)ccnc2cc1OCCCN1CCOCC1,activation,[1],11.5%
same,Potency,[3],11.2 µM (active)
same,Potency,[2],inactive
same,Potency,[7],20.9 µM (active)
same,Potency,[8],16.6 µM (active)
same,Potency,[9],0.0934 µM (active)
same,Potency,[10],0.372 µM (active)
same,Potency,[4],11.8 µM (active)
same,Potency,[5],5.9 µM (active)
COc1ccc(OC)c(-c2ccc(NC(=O)c3ccncc3F)cc2)c1,activation,[1],-5.73%
same,Potency,[2],inactive
COc1ccc(S(=O)(=O)Nc2nc(-c3cccc([N+](=O)[O-])c3)cs2)cc1OC,activation,[1],1.67%
same,Potency,[2],inactive
COc1ccc2cc(C(C)C(=O)Oc3ccc(C(N)=S)cc3)ccc2c1 (centres undefined),activation,[1],-3.34%
same,Potency,[3],inactive
same,Potency,[2],inactive
C=C1C(O)C(O)C2(CC3C(C)=CCC4C(C)(C(=O)O)CCCC34C)OC2C1O (centres undefined),activation,[1],-22.1%
same,Potency,[2],inactive
CCOc1nc2cccc(C(=O)OCc3oc(=O)oc3C)c2n1Cc1ccc(-c2ccccc2-c2noc(O)n2)cc1,activation,[1],0%
same,Potency,[3],inactive
same,Potency,[2],inactive
Cn1nnc(-c2ccc(-c3ccc(N4C[C@H](COP(=O)(O)O)OC4=O)cc3F)cn2)n1,activation,[1],-3.67%
same,Potency,[2],inactive
O=C(O)COCCN1CCN([C@H](c2ccccc2)c2ccc(Cl)cc2)CC1,activation,[1],-5.73%
same,Potency,[3],inactive
same,Potency,[2],inactive

# Source: PubChem BioAssay (NCATS)
